Inconclusive results are not listed. Unmarked numbers belong to inactive results. Activity calls are given as the source filed them. Calls follow the shape of the dose curve; as a rule, active = well fitted inhibition curve with a large enough effect in the repeat runs; inconclusive = weak or mixed curves; inactive = flat fitted curve, though single readings scatter.
target: Luciferin 4-monooxygenase (Photinus pyralis) (UniProt P08659); experiment: qHTS assay to identify small molecule inhibitors of firefly luciferase (AID 1224835); also: nearly all actives have a fitted effect of over 25% in size; conditions: purified P. pyralis luciferase, luminescence inhibition; series mostly up to 115 µM; activity change, negative = inhibition: at the top concentration
Text: U.S. Tox21 Program National Center for Advancing Translational Sciences [NCATS] NIH Chemical Genomics Center [NCGC] U.S. Environmental Protection Agency [EPA] National Institutes of Environmental Health Sciences [NIEHS] National Toxicology Program [NTP] U.S. Food and Drug Administration [FDA] Tox21 Assay Overview: Firefly (Photinus pyralis) luciferase is one of the most commonly used transcriptional reporters. Firefly luciferase reporter-gene assays are generally considered one of the most sensitive assay types (Wood, 1995; Wood, 1998). However, it was initially observed, in 1991, by Thompson et al., that compounds that resemble the substrates of firefly luciferase (FLuc) can act as competitive inhibitors of the enzyme, and that these compounds, upon interaction with luciferase in the cell, can actually stabilize the protein and increase its half-life. Previous profiling work by other groups to determine the prevalence of compounds that affect FLuc enzymatic activity (PubChem AID 411) identified that ~3% of the MLSMR library (then at ~72K) inhibited FLuc. […] Thus the Tox21 10K library is profiled for activity against FLuc using a biochemical assay of purified FLuc and KM concentrations of FLuc substrates (D-luciferin and ATP).
These assay plates were then treated with 23nL of compound or DMSO using a Kalypsys pin tool, which allows for delivery of a 6-point interplate titration of each compound to the assay plate (quantitative HTS.) 1 uL of firefly luciferase mix (containing 50 mM Tris acetate, pH 7.6, 0.04 uM P. pyralis luciferase, 0.01% Tween, 0.05% BSA and dH2O) was then delivered by FRD to each well. Luciferase activity was then measured using a ViewLux CCD imager.
% is scaled to controls: 0 for no effect and ±100 for the full control effect; potency is read from the fitted curve at half-maximal effect.

Sequence of Luciferin 4-monooxygenase (Photinus pyralis) (P08659 whole entry, looked up): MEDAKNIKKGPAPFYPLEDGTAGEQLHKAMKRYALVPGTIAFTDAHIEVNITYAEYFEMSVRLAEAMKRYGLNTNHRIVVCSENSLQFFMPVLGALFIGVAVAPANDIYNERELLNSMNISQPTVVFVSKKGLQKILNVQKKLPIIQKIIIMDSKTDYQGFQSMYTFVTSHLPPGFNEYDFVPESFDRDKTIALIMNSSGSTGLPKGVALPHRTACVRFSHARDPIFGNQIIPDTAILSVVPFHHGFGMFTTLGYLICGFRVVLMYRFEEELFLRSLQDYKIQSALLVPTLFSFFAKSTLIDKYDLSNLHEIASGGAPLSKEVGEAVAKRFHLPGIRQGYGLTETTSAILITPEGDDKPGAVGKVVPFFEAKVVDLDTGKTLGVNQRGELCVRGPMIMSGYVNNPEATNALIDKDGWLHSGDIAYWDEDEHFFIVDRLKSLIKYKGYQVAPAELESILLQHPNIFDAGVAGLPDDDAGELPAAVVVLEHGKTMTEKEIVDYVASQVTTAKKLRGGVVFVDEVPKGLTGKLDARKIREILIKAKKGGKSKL

SMILES	Potency	activity change, negative = inhibition
CCCCCCCCCCCC[N+](C)(C)CCOc1ccccc1	inactive	
C[C@H]1O[C@H](OC2[C@@H](O)[C@@H](O)C(O)[C@H](O)[C@H]2O)[C@@H](N)C[C@@H]1N=C(N)C(=O)O (stereo not given in full)		6.24%
CC(=O)OC(c1ccccc1)C(Cl)(Cl)Cl (stereo not given)		0.49%
O=C([O-])c1ccccn1.O=C([O-])c1ccccn1.O=C([O-])c1ccccn1.[Cr+3]		2.57%
CCC(C)(C)c1ccc(O)c(C(C)(C)CC)c1	inactive	
CN(C)N		3.84%
COP(=O)(OC)OC(Br)C(Cl)(Cl)Br (stereo not given)		-13%
OC[P+](CO)(CO)CO	inactive	
Clc1ccc2ccccc2c1		-7.03%
C#C[C@]1(O)CC[C@H]2[C@@H]3CCC4=CC(=O)CCC4=C3C=C[C@@]21CC		6.91% [at 52.9 µM]
CCCC(C)(COC(N)=O)COC(=O)NC(C)C (stereo not given)	inactive	
CC(C)(C#N)C(C)(C)C#N		-0.32%
C[N+](C)(C)CC1CO1 (stereo not given)		4.66%
CC(C)(c1ccccc1)c1cc(-n2nc3ccccc3n2)c(O)c(C(C)(C)c2ccccc2)c1		1.38% [at 52.9 µM]
C1CS1		0.254%
CCCCCl		-5.74%
O=C(O)C(O)C(O)C(=O)O (stereo not given)		0.954%
OCCSSCCO		1.33%
CCSCc1ccccc1OC(=O)NC		0%
C[C@]12CC[C@H]3[C@@H](CCC4=CC(=O)CC[C@@H]43)[C@@H]1CC[C@@H]2OC(=O)CCc1ccccc1		8.95% [at 52.9 µM]

SMILES	Potency	activity change, negative = inhibition
C=C(Cl)Cl		3.37%
C=CCc1ccc(OC(=O)Cc2ccccc2)c(OC)c1	25.2 µM (active)	
CC(Cl)C(=O)O (stereo not given)		0.0978%
CCCCCCCCCCCCN(C)C		1.86%
C=CCN1C[C@H](C)N([C@H](c2ccc(C(=O)N(CC)CC)cc2)c2cccc(OC)c2)C[C@H]1C		0.241% [at 52.9 µM]
Cc1nnc(-c2ccccc2)c(=O)n1N		-1.25%
CC(C)(C)OOC(C)(C)CCC(C)(C)OOC(C)(C)C		3.44%
CC[N+]1(C)CCCC(OC(=O)C(O)(c2ccccc2)c2ccccc2)C1 (stereo not given)		0.819% [at 52.9 µM]
O=C(NCNC(=O)NC1C(=O)NC(=O)N1CO)NC1C(=O)NC(=O)N1CO (stereo not given)		2.55%
CCCBr		2.04%
CCOP(=O)(SC(C)CC)N1CCSC1=O (stereo not given)		6.14%
CCC(=O)O[C@@H]1C=C2CCC3C(CCC4(C)C3CC[C@@H]4OC(=O)CC)C2CC1 (stereo not given in full)		7.06% [at 52.9 µM]
CCCCCBr		0.118%
Cc1nc(N(C)C)nc(OC(=O)N(C)C)c1C		5.34%
CC(C)[C@@H](C(=O)O[C@@H](C#N)c1cccc(Oc2ccccc2)c1)c1ccc(Cl)cc1	inactive	
CNC(=O)Oc1cccc(N=CN(C)C)c1		-0.619%
Cc1cccc(C)c1NC1=NCCCS1		-2.56% [at 52.9 µM]
FC(Cl)(Cl)C(F)(Cl)Cl		0.898%
CC(O)CN1CCN(CC(=O)[O-])CCN(CC(=O)[O-])CCN(CC(=O)[O-])CC1.[Gd+3] (stereo not given)		2.86% [at 52.9 µM]
N#CC(C#N)=Cc1ccc(O)c(O)c1		2.12% [at 52.9 µM]
